About 2,000 (36%) of roughly 5,500 compounds were called active. Roughly 18% stayed inconclusive and do not appear here. Rule as the data show it: active = normalized growth mostly below about 0.91 (no sharp cut-off); inconclusive = no clear call, values can overlap the other calls; inactive = mostly above about 0.92. The list shows a part of the results.
Assay: chemical genetic growth profiling, strain panel (AID 1159580);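 also: tested at 20 µM; growth read once vehicle control cultures reached saturation at 30 °C; 1 = growth at the plate median or of vehicle wells; lower values mean less growth of the strain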
Conditions: growth OD

Measured: normalized growth

O=C(O)c1cc2ccccc2[nH]1
inactive: S. cerevisiae deletion strains, locus YJR075W, strain HOC1, active compounds read low 1.01 | S. cerevisiae deletion strains, locus YKL009W, strain mrt4, active compounds read low 0.991 | S. cerevisiae deletion strains, locus YKL068W, active compounds read low 1 | S. cerevisiae deletion strains, locus YKL085W, strain MDH1 (second series), active compounds read low 1.02 | S. cerevisiae deletion strains, locus YKL085W, strain MDH1, active compounds read low 1.02 | S. cerevisiae deletion strains, locus YKL160W, strain elf1, active compounds read low 0.972 | S. cerevisiae deletion strains, locus YKL190W, strain CNB1, active compounds read low 1 | S. cerevisiae deletion strains, locus YKR001C, strain vps1, active compounds read low 1.02 | S. cerevisiae deletion strains, locus YKR026C, strain gcn3, active compounds read low 0.961 | S. cerevisiae deletion strains, locus YKR091W, strain srl3, active compounds read low 0.98 | S. cerevisiae deletion strains, locus YLL001W, strain dnm1, active compounds read low 0.974 | S. cerevisiae deletion strains, locus YLL026W, active compounds read low 1 | S. cerevisiae deletion strains, locus YLL041C, strain sdh2, active compounds read low 0.989 | S. cerevisiae deletion strains, locus YLR027C, strain aat2, active compounds read low 0.993 | S. cerevisiae deletion strains, locus YLR039C, strain RIC1, active compounds read low 1.01 | S. cerevisiae deletion strains, locus YLR058C, strain SHM2, active compounds read low 1.01 | S. cerevisiae deletion strains, locus YLR102C, strain apc9, active compounds read low 1.02 | S. cerevisiae deletion strains, locus YLR113W, strain HOG1, active compounds read low 0.95 | S. cerevisiae deletion strains, locus YLR221C, strain rsa3, active compounds read low 0.989 | S. cerevisiae deletion strains, locus YLR258W, strain gsy2, active compounds read low 0.989 | S. cerevisiae deletion strains, locus YLR262C, strain YPT6 (second series), active compounds read low 0.991 | S. cerevisiae deletion strains, locus YLR262C, strain YPT6, active compounds read low 1.05 | S. cerevisiae deletion strains, locus YLR268W, strain sec22, active compounds read low 1.01 | S. cerevisiae deletion strains, locus YLR320W, strain mms22, active compounds read low 1.01 | S. cerevisiae deletion strains, locus YLR330W, strain CHS5, active compounds read low 1.01 | S. cerevisiae deletion strains, locus YLR342W, strain FKS1 (second series), active compounds read low 0.993 | S. cerevisiae deletion strains, locus YLR342W, strain FKS1, active compounds read low 0.991 | S. cerevisiae deletion strains, locus YLR357W, strain rsc2, active compounds read low 0.983 | S. cerevisiae deletion strains, locus YLR370C, strain arc18, active compounds read low 0.989 | S. cerevisiae deletion strains, locus YLR371W, strain rom2, active compounds read low 1.01 | S. cerevisiae deletion strains, locus YLR384C, strain iki3, active compounds read low 0.976 | S. cerevisiae deletion strains, locus YLR418C, strain cdc73, active compounds read low 1.01 | S. cerevisiae deletion strains, locus YML016C, strain PPZ1, active compounds read low 1.01 | S. cerevisiae deletion strains, locus YML032C, strain rad52, active compounds read low 1 | S. cerevisiae deletion strains, locus YML120C, strain ndi1, active compounds read low 0.979 | S. cerevisiae deletion strains, locus YML124C, strain tub3, active compounds read low 1.01 | S. cerevisiae deletion strains, locus YMR058W, strain fet3, active compounds read low 0.975 | S. cerevisiae deletion strains, locus YMR078C, strain ctf18, active compounds read low 1.02 | S. cerevisiae deletion strains, locus YMR125W, strain sto1, active compounds read low 0.941 | S. cerevisiae deletion strains, locus YMR129W, active compounds read low 0.987 | S. cerevisiae deletion strains, locus YMR205C, strain PFK2, active compounds read low 1.02 | S. cerevisiae deletion strains, locus YMR223W, strain ubp8, active compounds read low 1.01 | S. cerevisiae deletion strains, locus YMR231W, strain pep5, active compounds read low 1 | S. cerevisiae deletion strains, locus YMR263W, strain SAP30, active compounds read low 1.01 | S. cerevisiae deletion strains, locus YMR307W, strain GAS1, active compounds read low 1.04 | S. cerevisiae deletion strains, locus YNL067W, strain RPL9B, active compounds read low 1.01 | S. cerevisiae deletion strains, locus YNL071W, strain lat1, active compounds read low 0.986 | S. cerevisiae deletion strains, locus YNL128W, strain TEP1, active compounds read low 1 | S. cerevisiae deletion strains, locus YNL153C, strain GIM3, active compounds read low 1.01 | S. cerevisiae deletion strains, locus YNL183C, strain NPR1, active compounds read low 0.915 | S. cerevisiae deletion strains, locus YNL209W, strain ssb2, active compounds read low 0.984 | S. cerevisiae deletion strains, locus YNL233W, strain BNI4, active compounds read low 1 | S. cerevisiae deletion strains, locus YNL248C, strain rpa49, active compounds read low 0.954 | S. cerevisiae deletion strains, locus YNL250W, strain rad50, active compounds read low 1 | S. cerevisiae deletion strains, locus YNL271C, strain bni1, active compounds read low 1.01 | S. cerevisiae deletion strains, locus YNL298W, strain CLA4, active compounds read low 1 | S. cerevisiae deletion strains, locus YNL307C, strain MCK1, active compounds read low 1.02 | S. cerevisiae deletion strains, locus YNL322C, strain KRE1 (second series), active compounds read low 0.979 | S. cerevisiae deletion strains, locus YNL322C, strain KRE1, active compounds read low 1.02 | S. cerevisiae deletion strains, locus YNR049C, strain mso1, active compounds read low 0.983 | S. cerevisiae deletion strains, locus YNR052C, strain pop2, active compounds read low 1.02 | S. cerevisiae deletion strains, locus YOL006C, strain TOP1, active compounds read low 1.04 | S. cerevisiae deletion strains, locus YOL012C, strain htz1 1.07 | S. cerevisiae deletion strains, locus YOL147C, strain pex11, active compounds read low 1.01 | S. cerevisiae deletion strains, locus YOR001W, strain rrp6, active compounds read low 0.963 | S. cerevisiae deletion strains, locus YOR061W, strain CKA2, active compounds read low 1.01 | S. cerevisiae deletion strains, locus YOR069W, strain VPS5, active compounds read low 0.991 | S. cerevisiae deletion strains, locus YOR070C, strain gyp1, active compounds read low 0.999 | S. cerevisiae deletion strains, locus YOR080W, strain dia2, active compounds read low 0.99 | S. cerevisiae deletion strains, locus YOR083W, strain WHI5, active compounds read low 0.967 | S. cerevisiae deletion strains, locus YOR106W, strain vam3, active compounds read low 0.972 | S. cerevisiae deletion strains, locus YOR136W, strain idh2, active compounds read low 1.02 | S. cerevisiae deletion strains, locus YOR144C, strain elg1, active compounds read low 1.02 | S. cerevisiae deletion strains, locus YOR184W, strain ser1, active compounds read low 1 | S. cerevisiae deletion strains, locus YOR231W, strain MKK1, active compounds read low 0.995 | S. cerevisiae deletion strains, locus YOR265W, strain rbl2, active compounds read low 0.991 | S. cerevisiae deletion strains, locus YOR270C, strain vph1, active compounds read low 0.974 | S. cerevisiae deletion strains, locus YOR290C, strain snf2, active compounds read low 0.955 | S. cerevisiae deletion strains, locus YOR316C, strain cot1, active compounds read low 1.02 | S. cerevisiae deletion strains, locus YPL051W, strain arl3, active compounds read low 0.979 | S. cerevisiae deletion strains, locus YPL055C, strain LGE1, active compounds read low 0.998 | S. cerevisiae deletion strains, locus YPL078C, strain atp4, active compounds read low 0.948 | S. cerevisiae deletion strains, locus YPL106C, strain sse1, active compounds read low 0.972 | S. cerevisiae deletion strains, locus YPL240C, strain hsp82, active compounds read low 0.997 | S. cerevisiae deletion strains, locus YPL241C, strain CIN2, active compounds read low 1.06 | S. cerevisiae deletion strains, locus YPL256C, strain CLN2, active compounds read low 1 | S. cerevisiae deletion strains, locus YPR119W, strain clb2, active compounds read low 1 | S. cerevisiae deletion strains, locus YPR141C, strain kar3, active compounds read low 0.996 | S. cerevisiae deletion strains, locus YPR163C, strain tif3, active compounds read low 1.01 | S. cerevisiae deletion strains, locus YPR167C, strain met16, active compounds read low 1.02 | S. cerevisiae deletion strains, strain wtn01, active compounds read low 1.01 | S. cerevisiae strains, strain wild type, active compounds read low 0.994

Reference: PubChem BioAssay AID1159580 (chemical genetic matrix, 2015)
